In PubChem BioAssay (EPA / NIEHS):
Where “and” joins values, the source holds several entries; their conditions need not be identical. Identical values can stand only once. The source holds several records for some structures; these can differ, active in one and inactive in another. Calls of active or inactive are those of the source. The calls were made as follows: active = hit-call score of the fitted dose curve at least 0.9, where 1 is the maximum; inactive = score below 0.9.

How the values were obtained:
[1] = read-out: Interleukin-6 (IL6), IL6 (gene 3569); experiment: BSK_CASM3C_IL6: BioMAP Diversity Plus: CASM3C Assay for Interleukin-6 (IL6) Biomarker Activity for (AID 2283040); settings: primary human coronary artery smooth muscle cells; actives raise or lower the signal
[2] = read-out: Tissue plasminogen activator (tPA), PLAT (gene 5327); experiment: BSK_BE3C_tPA: BioMAP Diversity Plus: BE3C Assay for Tissue plasminogen activator (tPA) Biomarker Activity (AID 2283041); settings: primary human bronchial epithelial cells; actives raise or lower the signal
Summary of the method: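 Human primary bronchial epithelial cells were dosed with chemical and tPA biomarker levels measured by ELISA 24 hours later. Activity was fitted bidirectionally against DMSO as negative control and baseline.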

[3] = read-out: Interleukin-8 (IL8), CXCL8 (gene 3576); experiment: BSK_CASM3C_IL8: BioMAP Diversity Plus: CASM3C Assay for Interleukin-8 (IL8) Biomarker Activity (AID 2283042); settings: primary human coronary artery smooth muscle cells; actives raise or lower the signal;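 also: IL-8 protein level quantified by ELISA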
[4] = read-out: Human Leukocyte Antigen - DR isotype (HLADR), HLA-DRA (gene 3122); experiment: BSK_CASM3C_HLADR: BioMAP Diversity Plus: CASM3C Assay for Human Leukocyte Antigen - DR isotype (HLADR) Biomarker Activity (AID 2283043); settings: primary human coronary artery smooth muscle cells; actives raise or lower the signal;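 also: cell-surface HLA-DR protein level quantified by ELISA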
[5] = read-out: Macrophage colony-stimulating factor (MCSF), CSF1 (gene 1435); experiment: BSK_CASM3C_MCSF: BioMAP Diversity Plus: CASM3C Assay for Macrophage colony-stimulating factor (MCSF) Biomarker Activity (AID 2283044); settings: primary human coronary artery smooth muscle cells; actives raise or lower the signal;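 also: M-CSF protein amount quantified by ELISA after 24 h exposure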
[6] = read-out: Low-density lipoprotein receptor (LDLR), LDLR (gene 3949); experiment: BSK_CASM3C_LDLR: BioMAP Diversity Plus: CASM3C Assay for Low-density lipoprotein receptor (LDLR) Biomarker Activity (AID 2283045); settings: primary human coronary artery smooth muscle cells; actives raise or lower the signal;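 also: LDLR protein level on the cell surface quantified by ELISA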
[7] = read-out: Monocyte Chemoattractant Protein-1 (MCP1), CCL2 (gene 6347); experiment: BSK_CASM3C_MCP1: BioMAP Diversity Plus: CASM3C Assay for Monocyte Chemoattractant Protein-1 (MCP1) Biomarker Activity (AID 2283046); settings: primary human coronary artery smooth muscle cells; actives raise or lower the signal;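 also: MCP-1 level quantified by ELISA 24 h after dosing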
[8] = BSK_CASM3C_Proliferation: Cell Proliferation Assessment in the BioMAP Diversity Plus: CASM3C Assay (AID 2283047); settings: primary human coronary artery smooth muscle cells;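 also: sulforhodamine B total protein stain as relative cell number at 560 nm; sub-confluent cells exposed 48 h before staining; fitted both ways against DMSO so gain or loss of cell number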
[9] = read-out: Monokine induced gamma interferon (MIG), CXCL9 (gene 4283); experiment: BSK_CASM3C_MIG: BioMAP Diversity Plus: CASM3C Assay for Monokine induced gamma interferon (MIG) Biomarker Activity (AID 2283048); settings: primary human coronary artery smooth muscle cells; actives raise or lower the signal;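 also: MIG protein level measured by ELISA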
[10] = read-out: serum amyloid A (SAA), SAA1 (gene 6288); experiment: BSK_CASM3C_SAA: BioMAP Diversity Plus: CASM3C Assay for serum amyloid A (SAA) Biomarker Activity (AID 2283049); settings: primary human coronary artery smooth muscle cells; actives raise or lower the signal;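 also: SAA protein level quantified by ELISA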

Measured: AC50

Oc1c(Cl)cc(Cl)c(Cl)c1Cl
active: [1] 0.383 µM
inactive: all other assays above

COc1ccc(C(=O)/C(Br)=C\C(=O)O)cc1
active: [1] 20 µM and 23.2 µM | [2] 4.45 µM | [3] 35.4 µM and 29.1 µM | [4] 6.86 µM and 20.6 µM | [5] 20 µM and 29.7 µM | [6] 13.2 µM and 26.7 µM | [7] 30 µM and 31.1 µM | [8] 4.88 µM and 24.3 µM | [9] 29.2 µM and 31 µM | [10] 11.4 µM
inactive: [2] | [10]

CC=C(C)C=CC=C(C)C
active: [2] 3.97 µM | [4] 3.97 µM | [5] 0.46 µM | [8] 24 µM
inactive: all other assays above

C[N+](C)(C)CCCNS(=O)(=O)C(F)(F)C(F)(F)C(F)(F)C(F)(F)C(F)(F)C(F)(F)C(F)(F)C(F)(F)F
active: [2] 17.1 µM and 18.5 µM | [5] 16.8 µM | [6] 19.5 µM and 26.4 µM | [10] 7.89 µM
inactive: [1] | [3] | [4] | [5] | [7] | [8] | [9] | [10]

CCN1CN(CC)CN(CC)C1
inactive: all assays above

CC/C=C\C/C=C\C/C=C\CCCCCCCC(=O)OC
active: [1] 31.5 µM | [2] 9.51 µM | [3] 32.2 µM | [4] 12.1 µM | [5] 22.6 µM | [6] 28.7 µM | [7] 29.7 µM | [8] 8.6 µM | [9] 29.3 µM | [10] 26 µM

C=CC(=O)OCCCCCCCC(C)C
inactive: all assays above

CCCCCC1=CCCC1=O
inactive: all assays above

Oc1ccccc1Cc1ccccc1O
active: [2] 13.4 µM and 10.2 µM
inactive: all other assays above

CC(C)C(=O)OCCc1ccccc1
inactive: all assays above

COc1ccc(C(=O)c2ccccc2)c(O)c1
inactive: all assays above

Cc1ccc([N+](=O)[O-])cc1N
inactive: all assays above

CC(C)CCCCCOC(=O)CS
inactive: all assays above

Nc1cccc(N)n1
inactive: all assays above

CCCCCCCCCCCC(C)=O
active: [5] 35.9 µM | [7] 36.8 µM | [8] 20 µM
inactive: all other assays above

CC(CCC(=O)O)(c1ccc(O)cc1)c1ccc(O)cc1
inactive: all assays above

CCCCCCCCC(CO)CCCCCC (stereo not given)
inactive: all assays above

c1ccc2c(c1)[nH]c1ccccc12
inactive: all assays above

c1ccc2sc(SSN3CCOCC3)nc2c1
inactive: [6]
active: [1] 12 µM | [2] 12.5 µM | [3] 20 µM | [4] 4.62 µM | [5] 6.94 µM | [7] 8.56 µM | [8] 2.19 µM | [9] 15.8 µM | [10] 5.46 µM

O=C(O)C(F)(F)C(F)(F)C(F)(F)C(F)(F)C(=O)O
inactive: all assays above

Oc1ccc(/C=C/c2cc(O)cc(O)c2)cc1
active: [1] 13.6 µM | [8] 10.5 µM | [10] 15.9 µM
inactive: all other assays above

CCCCCCCO
inactive: all assays above

O=C(Oc1ccccc1)c1ccccc1C(=O)Oc1ccccc1
inactive: all assays above

O=C1CCCCCCCCCCCN1
inactive: all assays above

CCCC(C)C(=O)OCC (stereo not given)
inactive: all assays above

CCc1cccc(C)c1N(C(=O)CS(=O)(=O)O)C(C)COC (stereo not given)
inactive: all assays above

CCCCCCCCCCCC(=O)N(C)CC(=O)O
active: [9] 30.9 µM
inactive: [1] | [2] | [3] | [4] | [5] | [6] | [7] | [8] | [9] | [10]

Cc1c(O)cccc1O
inactive: all assays above

CC1=CC=C(C(C)C)CC1
inactive: all assays above

CC(c1cc(C(C)(C)C)cc(C(C)(C)C)c1O)c1cc(C(C)(C)C)cc(C(C)(C)C)c1O
inactive: all assays above

C1CNCCN1
inactive: all assays above

C=C(C)C(=O)OCCCCCCCCCCCC
inactive: all assays above

CCC1(C)C(=O)N(Cl)C(=O)N1Cl (stereo not given)
inactive: all assays above

CCOC(=O)C1=NN(c2ccc(Cl)cc2Cl)C(C)(C(=O)OCC)C1 (stereo not given)
inactive: all assays above

CC(C)[N+](C)(CCOC(=O)C1c2ccccc2Oc2ccccc21)C(C)C
inactive: all assays above

CC(Cl)COP(=O)(OCC(C)Cl)OCC(C)Cl (stereo not given)
active: [8] 0.159 µM
inactive: all other assays above

O=C(Cl)c1c(Cl)c(Cl)c(C(=O)Cl)c(Cl)c1Cl
inactive: all assays above

CCCCCCOC(=O)CCCCC(=O)OCCCCCC
inactive: all assays above

CC=C(C)C(C)=O
inactive: all assays above

CC(C)c1cccc(C(C)C)c1N
inactive: all assays above

C=CC(=O)OCCCCCCOC(=O)C=C
active: [1] 14.2 µM | [3] 10.1 µM | [4] 10.5 µM | [5] 18 µM | [6] 20 µM | [7] 34 µM | [8] 20 µM | [9] 23.3 µM
inactive: [2] | [10]

CC1(C)CC(O)CC(C)(C)N1[O]
inactive: all assays above

Clc1cc(Cl)c(Cl)c(Cl)c1Cl
inactive: all assays above

CC/C=C\CCOC(=O)c1ccccc1O
inactive: [3] | [8] | [9]
active: [1] 3.97 µM | [2] 20 µM | [4] 32.9 µM | [5] 31.6 µM | [6] 14.4 µM | [7] 20 µM | [10] 20 µM

C=CCCCCCCCCC=O
inactive: all assays above

Nc1ccc(C(=O)O)cc1
inactive: all assays above

O=C1CCCCCCCCCCC1
inactive: all assays above

CCOC(=O)/C=C\C(=O)OCC
inactive: all assays above

C=CC(=O)NC(C)(C)C
inactive: all assays above

c1ccc(Nc2cccc3ccccc23)cc1
active: [1] 13.4 µM and 12.9 µM | [2] 30.6 µM and 32.2 µM | [5] 20 µM and 149 nM | [7] 29.9 µM and 28.9 µM | [8] 7.17 µM and 25.9 µM
inactive: all other assays above

CCCCC1C(=O)N(c2ccccc2)N(c2ccccc2)C1=O
inactive: all assays above

CCOC(=O)C1=NOC(c2ccccc2)(c2ccccc2)C1
inactive: all assays above

C=CC(=O)NCOCCCC
inactive: all assays above

CCNc1nc(NC(C)(C)C)nc(OC)n1
inactive: all assays above

Fc1ccc(Br)cc1
inactive: all assays above

Nc1nc(N)nc(-c2ccccc2)n1
inactive: all assays above

CCCCCCC=O
active: [8] 0.22 µM
inactive: all other assays above

COC(OC)(C(=O)c1ccccc1)c1ccccc1
inactive: all assays above

C=CC(=O)OCC(C)OCC(C)OCC(C)OC(=O)C=C (stereo not given)
inactive: [2] | [3] | [6]
active: [1] 16.1 µM | [4] 14.9 µM | [5] 25.2 µM | [7] 20 µM | [8] 20 µM | [9] 29.1 µM | [10] 5.95 µM
